Results published in the supplement of paper PMC8975748.
Structures can show the parent of a compound that is named as a salt.

system: Saccharomyces cerevisiae BY4741 SeMeCo community; test: z-score of subpopulation abundance vs DMSO median, subpopulation auxotrophic for LM; higher = larger share of this subpopulation than in DMSO controls; settings: 10 µM; 24 h; SM minimal medium; subpopulation (auxotrophy): LM
Protocol: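 Fluorescent four-plasmid SeMeCo (self-establishing metabolically cooperating S. cerevisiae BY4741 community; plasmids pH-mRuby2, pL-mWasabi, pU-eCFP, pM-TagRFP657) was grown 24 h in minimal SM medium with each Selleck FDA-approved drug at 10 µM in 384-well plates. Cells were fixed and imaged by high-content confocal microscopy. For each auxotrophic subpopulation (and the prototroph), a z-score gives the deviation from the DMSO vehicle-control population median.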

First: O=c1[nH]c(=O)n([C@H]2C[C@H](O)[C@@H](CO)O2)cc1I [Idoxuridine]
Second: O=c1c(-c2ccc(O)cc2)coc2c([C@@H]3O[C@H](CO)[C@@H](O)[C@H](O)[C@H]3O)c(O)ccc12 [Puerarin]
The “z-score of subpopulation abundance” value of the first is higher: 0.06 for the first, -0.04 for the second.

First: NCCNc1ccc(NCCN)c2c1C(=O)c1ccncc1C2=O [Pixantrone Maleate]
Second: CN(C)CCN1C(=O)c2cccc3cc(N)cc(c23)C1=O [Amonafide]
The “z-score of subpopulation abundance” value of the first is lower: -5.3 for the first, 1.08 for the second.

First: CCCCCCCCCCCCCCCC[N+](C)(C)C [Cetrimonium Bromide (CTAB)]
Second: CCCOc1ccc2c(c1)CC[C@@H]1[C@@H]2CC[C@]2(C)[C@@H](OC)CC[C@@H]12 [Promestriene]
The “z-score of subpopulation abundance” value of the first is higher: 3.5 for the first, 0.33 for the second.

Compared with CC1=C(C(=O)O)N2C(=O)[C@@H](NC(=O)[C@H](N)c3ccc(O)cc3)[C@H]2SC1 [Cefadroxil hydrate], CC1(C)S[C@@H]2[C@H](NC(=O)[C@H](N)c3ccc(O)cc3)C(=O)N2[C@H]1C(=O)O [Amoxicillin Sodium] is lower in “z-score of subpopulation abundance” value: -0.09 for the first, -1.17 for the second.

Going from CO/N=C(\C(=O)N[C@@H]1C(=O)N2C(C(=O)O)=C(CSC(=O)c3ccco3)CS[C@H]12)c1csc(N)n1 [Ceftiofur] to CC1(C)S[C@@H]2[C@H](NC(=O)Cc3ccccc3)C(=O)N2[C@H]1C(=O)O [Penicillin G Sodium], the “z-score of subpopulation abundance” value rises from -0.51 to -0.29.

Going from CC(c1cc2ccccc2s1)N(O)C(N)=O (stereo not given) [Zileuton] to O=C(c1ccccc1)c1ccc2n1CCC2C(=O)O (stereo not given) [Ketorolac tromethamine salt], the “z-score of subpopulation abundance” value falls from 0.16 to -0.1.

First: C#C[C@]1(OC(C)=O)CC[C@H]2[C@@H]3CCC4=C[C@@H](OC(C)=O)CC[C@@H]4[C@H]3CC[C@@]21C [Ethynodiol diacetate]
Second: CCC(=O)Oc1ccc2c(c1)CCC1C2CCC2(C)C(OC(=O)CC)CCC12 (stereo not drawn) [Estradiol dipropionate(17-Beta-Estradiol-3,17-Dipropionate)]
The “z-score of subpopulation abundance” value of the first is higher: 0.57 for the first, -0.31 for the second.

First: CC1(C)[C@H](C(=O)O)N2C(=O)C[C@H]2S1(=O)=O [Sulbactam]
Second: Cc1onc(-c2c(Cl)cccc2Cl)c1C(=O)N[C@@H]1C(=O)N2[C@@H]1SC(C)(C)[C@@H]2C(=O)O [Dicloxacillin Sodium]
The “z-score of subpopulation abundance” value of the first is higher: 1.07 for the first, 0.35 for the second.

Compared with Nc1cc(C(Cl)=C(Cl)Cl)c(S(N)(=O)=O)cc1S(N)(=O)=O [Clorsulon], COc1ccc(NS(=O)(=O)c2ccc(N)cc2)nn1 [Sulfamethoxypyridazine] is lower in “z-score of subpopulation abundance” value: -0.35 for the first, -0.89 for the second.

First: O=C(Nc1cc(Cl)cc(Cl)c1O)c1c(O)c(Cl)cc(Cl)c1Cl [Oxyclozanide]
Second: CN(C)CC/C=C1/c2ccccc2Sc2ccc(Cl)cc21 [Chlorprothixene]
The “z-score of subpopulation abundance” value of the first is lower: -0.51 for the first, 0.18 for the second.

Compared with CC1(C)[C@H](C(=O)O)N2C(=O)C[C@H]2S1(=O)=O [Sulbactam sodium], Cc1cc(C)nc(O)n1.O=C(Nc1ccc([N+](=O)[O-])cc1)Nc1ccc([N+](=O)[O-])cc1 [Nicarbazin] is lower in “z-score of subpopulation abundance” value: -0.08 for the first, -1.07 for the second.

Going from CN1CCN(C2=Nc3ccccc3Oc3ccc(Cl)cc32)CC1 [Loxapine Succinate] to Cc1ccc(Sc2ccccc2N2CCNCC2)c(C)c1, the “z-score of subpopulation abundance” value falls from 0.87 to -0.55.

Compared with COc1ccc(Cl)cc1C(=O)NCCc1ccc(S(=O)(=O)NC(=O)NC2CCCCC2)cc1 [Glyburide (Glibenclamide)], CN(CCOc1ccc(NS(C)(=O)=O)cc1)CCc1ccc(NS(C)(=O)=O)cc1 [Dofetilide] is lower in “z-score of subpopulation abundance” value: 1.74 for the first, 0.47 for the second.

Compared with Nc1ccc(/N=N/c2ccccc2)c(N)n1 [Phenazopyridine HCl], Nc1ccc(S(=O)(=O)Nc2nccs2)cc1 [Sulfathiazole] is lower in “z-score of subpopulation abundance” value: 0.47 for the first, -0.24 for the second.

Going from CC[C@@H]([C@H](C)O)n1ncn(-c2ccc(N3CCN(c4ccc(OC[C@@H]5CO[C@@](Cn6cncn6)(c6ccc(F)cc6F)C5)cc4)CC3)cc2)c1=O [Posaconazole] to CN(C)CCOc1ccc(/C(=C(/CCCl)c2ccccc2)c2ccccc2)cc1 [Toremifene Citrate], the “z-score of subpopulation abundance” value falls from 4.46 to 0.69.

Going from NC[C@H]1O[C@H](O[C@H]2[C@H](O)[C@@H](O[C@H]3O[C@H](CO)[C@@H](O)[C@H](N)[C@H]3O)[C@H](N)C[C@@H]2N)[C@H](N)C[C@@H]1O [Tobramycin] to CC1=C(C(=O)OCCN(Cc2ccccc2)c2ccccc2)C(c2cccc([N+](=O)[O-])c2)C(P2(=O)OCC(C)(C)CO2)=C(C)N1 (stereo not given) [Efonidipine], the “z-score of subpopulation abundance” value rises from -0.17 to 2.26.

First: Nc1nc2[nH]cc(CCc3ccc(C(=O)N[C@@H](CCC(=O)O)C(=O)O)cc3)c2c(=O)[nH]1 [Pemetrexed Disodium Hydrate]
Second: O=C(CCCN1CC=C(n2c(=O)[nH]c3ccccc32)CC1)c1ccc(F)cc1 [Droperidol]
The “z-score of subpopulation abundance” value of the first is lower: -3.99 for the first, 0.69 for the second.

Compared with CCCN[C@H]1CCc2nc(N)sc2C1 [Pramipexole], Cc1[nH]cnc1CN1CCc2c(c3ccccc3n2C)C1=O [Alosetron Hydrochloride] is higher in “z-score of subpopulation abundance” value: -0.62 for the first, 0.27 for the second.

Compared with CS(=O)(=O)c1ccc([C@@H](O)[C@@H](CO)NC(=O)C(Cl)Cl)cc1 [Thiamphenicol], CCc1c2c(nc3ccc(OC(=O)N4CCC(N5CCCCC5)CC4)cc13)-c1cc3c(c(=O)n1C2)COC(=O)[C@]3(O)CC [Irinotecan HCl Trihydrate] is higher in “z-score of subpopulation abundance” value: -0.48 for the first, 0.19 for the second.

Going from OC(c1ccccc1)(c1ccccc1)C12CC[N+](CCOCc3ccccc3)(CC1)CC2 [Umeclidinium bromide] to O=C1[C@H]2CCCC[C@H]2C(=O)N1CCCCN1CCN(c2nsc3ccccc23)CC1 [Perospirone hydrochloride], the “z-score of subpopulation abundance” value falls from -0.42 to -0.76.
